# Source: PubChem BioAssay
# This is a sample that favours compounds with a hit; in the whole collection about 3.4% have one here.
# m-calpain inh = blocks pig calpain II enzyme activity; purified calpain II, fluorogenic peptide substrate, 30 min; 220,000 tested, 0.37% active; inhibition, % at 16 µM; AID 1236;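 active = inhibition above about 50%, limit read from the data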
# Mcl1 Bid PPI = disrupts binding of human Mcl-1 to Bid peptide. Q07820. 220,000 tested, 0.97% active. inhibition, % at 21.7 µM. AID 1021. TR-FRET Mcl-1/Bid-Dy647 peptide binding, 1536-well;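 active = compounds that cut the binding signal by more than half at the single screening dose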;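 also: His-tagged Mcl-1 with europium anti-His antibody binding Bid BH3 peptide; 0% = Mcl-1 plus peptide wells and 100% = peptide-only wells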
# Bim-Mcl-1 = inhibitors of Bim-Mcl-1 interaction, human; Bead-based flow cytometry, Bim peptide-Mcl-1 binding; 190,000 tested, 0.1% active; AID 1009; Q07820; inhibition, % at 10 µM; in the data active = inhibition above about 40%;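 also: 0% = no compound tracer wells and 100% = peptide blocker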
# Mcl1 Noxa PPI = disrupts binding of human Mcl-1 to Noxa peptide. TR-FRET Mcl-1/Noxa peptide binding, 2 h. AID 1022. inhibition, % at 21.7 µM. 220,000 tested, 1.5% active. Q07820;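 active = compounds that cut the protein-peptide binding signal by more than 50% relative to plate controls in a single-dose test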;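 also: His-tagged Mcl-1 with rhodamine Noxa BH3 peptide and terbium anti-His antibody; 0% = Mcl-1 plus Noxa peptide wells and 100% = peptide-only wells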
# 14-3-3 Bad PPI = disrupts binding of bovine 14-3-3 zeta to phospho-Bad peptide. P63103. TR-FRET 14-3-3zeta/Dy647-pBad peptide displacement, 1 h. 220,000 tested, 0.71% active. inhibition, % at 21.7 µM;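 active = inhibition above about 70%, limit read from the data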;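 also: 0% = full 14-3-3 plus peptide FRET controls and 100% = background without 14-3-3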
# p47phox inh = blocks human p47phox regulatory protein of NADPH oxidases. inhibition, % at 24.7 µM. 220,000 tested, 0.53% active. AID 1274. p47phox/p22phox peptide binding, fluorescence polarization, 2 h;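 active = inhibition above about 30%, limit read from the data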;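 also: 0% = p47phox with labelled peptide and 100% = labelled peptide alone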
# Target sequence (P14598 whole entry, looked up): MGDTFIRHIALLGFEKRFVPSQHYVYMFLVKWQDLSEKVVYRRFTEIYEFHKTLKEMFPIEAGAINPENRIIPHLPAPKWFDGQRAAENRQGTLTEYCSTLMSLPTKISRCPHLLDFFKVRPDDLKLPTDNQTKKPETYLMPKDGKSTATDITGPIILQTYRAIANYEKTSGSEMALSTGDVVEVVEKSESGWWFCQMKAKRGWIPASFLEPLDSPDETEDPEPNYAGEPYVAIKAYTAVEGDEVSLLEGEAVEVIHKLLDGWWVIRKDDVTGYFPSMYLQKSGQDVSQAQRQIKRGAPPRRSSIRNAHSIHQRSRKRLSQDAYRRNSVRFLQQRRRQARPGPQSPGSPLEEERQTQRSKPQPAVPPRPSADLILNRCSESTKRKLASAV
# * hit, by the source's call; i = inactive; . = no result given.
SMILES,m-calpain inh,Mcl1 Bid PPI,Bim-Mcl-1,Mcl1 Noxa PPI,14-3-3 Bad PPI,p47phox inh
O=C1COc2ccc(C(=O)/C=C/c3ccccc3)cc2N1,2,-5,-5,8,0,-25
O=C(O)c1cccc(N2C(=O)c3cccc(Oc4ccc(Cl)cc4)c3C2=O)c1,-5,0,0,15,-4,-3
O=C(NCCc1ccccc1)N1CCCC(CNS(=O)(=O)Cc2ccccc2)C1 (stereo unspecified),16,10,0,54*,-6,10
CC(NC(=O)Cn1cccc1C(=O)c1ccccc1)c1ccc2c(c1)OCCO2 (stereo unspecified),33,2,-3,17,3,71*
COc1ccc(CC(=O)OCC(=O)NCc2ccccc2Cl)cc1,-8,-20,0,13,-3,-2
Cc1snc(SCC(=O)c2ccc(F)cc2)c1C#N,6,-26,0,-2,-6,2
COc1ccc(C2CC(=O)c3cnc(Nc4cc(C)cc(C)c4)nc3C2)cc1 (stereo unspecified),-16,-9,4,9,76*,-23
CCNc1nc(NC(C)C)nc(N(C#N)C(C)C(=O)N(CC)CC)n1 (stereo unspecified),9,-33,.,-10,3,-3
Cc1c(Cc2ccccc2)sc(/N=C/c2c(O)ccc3ccccc23)c1C(N)=O,-12,53*,-12,31,29,-57
CCN1CCN(Cc2ccc(NC(=O)c3cc(NC(=O)c4cc(-c5ccc(OC)cc5)n[nH]4)cc(OC)c3)cc2C(F)(F)F)CC1,-56,-29,.,-56,-14,38*
COc1ccc(CNC(=O)C2CC(c3cc(C(F)(F)F)cc(C(F)(F)F)c3)=NO2)cc1 (stereo unspecified),38,1,.,-8,-3,-12
O=C(N/N=C/c1ccc(-c2ccc(Cl)c(C(=O)O)c2)o1)c1cc2c(ccc3ccccc32)o1,-42,96*,.,110*,57,-26
CN(C)c1ccc(NC2=C(Cl)C(=O)c3ccccc3C2=O)cc1,30,-45,4,100*,-15,26
CCOC(=O)C1C(c2cccs2)NC(=O)N(C)C1(O)C(F)(F)F (stereo unspecified),-6,61*,-1,0,-13,-7
O=C(O)/C=C/C(=O)Nc1ccc2c(c1)NC(=O)CO2,8,18,0,51*,4,-3
COc1cc(/C=C/C(=O)OCC(=O)Nc2ccc([N+](=O)[O-])cc2)ccc1O,-17,-24,.,26,-4,-2
CCCc1ccc(OCc2nc(-c3ccc(NC(=O)c4ccco4)cc3)no2)cc1,-73,60*,-6,7,22,-36
CC(=O)C1=C(O)C(=O)N(Cc2cccnc2)C1c1ccccc1Cl (stereo unspecified),4,-13,-1,0,38,-8
N#CC1=C(O)C(c2ccccc2)n2c1nc(=O)c1ccccc12 (stereo unspecified),-365,7,1,0,90*,-68
CSC1=N/C(=C\c2ccccc2F)C(=O)S1,-107,100*,1,92*,-11,-6
Cc1onc(-c2ccccc2Cl)c1C(=O)OCC(=O)c1c(N)n(C)c(=O)n(C)c1=O,-18,-23,-4,0,-13,-3
CC(C)(C)C(=O)NNc1nc(-c2ccccc2)c2cc(Br)ccc2n1,2,97*,-3,-4,8,-8
O=C1C2C3C=CC(C4CC34)C2C(=O)N1Cc1ccco1 (stereo unspecified),3,-9,-2,15,-12,-13
COc1ccccc1N(C)S(=O)(=O)c1ccc(C(=O)O)cc1,5,-25,0,25,-5,5
O=C(O/N=C1\CCS(=O)(=O)c2sccc21)c1ccccc1,24,-1,2,24,53,2
SMILES,m-calpain inh,Mcl1 Bid PPI,Bim-Mcl-1,Mcl1 Noxa PPI,14-3-3 Bad PPI,p47phox inh
CCOC(=O)C1CCN(c2c(NCCCN3CCN(Cc4ccccc4)CC3)c(=O)c2=O)CC1,-13,52*,0,16,-4,-4
O=C(CN1CCOCC1)NN=C1CCCCCCCCCCC1,-2,-5,-4,6,-2,-10
O=C(COC(=O)/C=C/c1ccc(OC(F)F)cc1)NCCN1C(=O)CSC1=O,10,-50,-7,37,5,46*
CCCCN(CCCC)C(=O)CSc1nnc2n(C)c(=O)c3c4c(sc3n12)CCCC4,-8,-3,-2,13,22,-2
CCOC(=O)c1ccc(Nc2ncnc3ccccc23)cc1,-4,20,0,24,1,-7
CCOC(=O)c1cn(Cc2cccc(Cl)c2)c2cc(C)nn2c1=O,-114,-5,.,-11,-5,-17
